# Measured values reported in PubChem BioAssay (EPA / NIEHS).
# Inconclusive results are not listed. The source made the active and inactive calls. How the source made its calls: active means hit-call score of the fitted dose curve at least 0.9, where 1 is the maximum; inconclusive means response in the unintended direction; inactive means score below 0.9.
# Key:
# [1] = molecular target: rat Opioid Receptor, Non-selective Sodium (Na+) Binding, Oprm1 (gene 25601) (UniProt P33535); assay: NVS_GPCR_rOpiate_NonSelectiveNa: NovaScreen (NVS) G Protein-Coupled Receptor Assay for rat Opioid Receptor, Non-selective Sodium (Na+) Binding (AID 2283311)
# How it was run: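 Filtration radioligand binding on rat forebrain membrane preparations, read 1.5 h after dosing. Single-concentration 25 µM primary screen in duplicate, followed by singleton concentration series to 50 µM max for actives; DMSO baseline.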
# [2] = molecular target: rat Opioid Receptor, Non-selective Binding, Oprm1 (gene 25601) (UniProt P33535); assay: NVS_GPCR_rOpiate_NonSelective: NovaScreen (NVS) G Protein-Coupled Receptor Assay for rat Opioid Receptor, Non-selective Binding (AID 2283318)
# How it was run: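 Filter-based radioligand displacement using rat forebrain membrane preparations, measured 1.5 h post-dosing. Single-concentration duplicate screen at 25 uM, follow-up in concentration series; activity taken as signal loss relative to DMSO.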
# [3] = molecular target: Sodium channel protein type 1 subunit alpha (Rattus norvegicus) (UniProt P04774); assay: NVS_IC_rNaCh_site2: NovaScreen (NVS) Ion Channel Assay for rat Sodium Channel, Site 2 (NaCh) (AID 2283322);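 further: hit means loss of radioligand binding signal relative to DMSO so AC50 marks displacement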
# How it was run: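 Initial duplicate single-point testing at 25 uM, followed by concentration-response runs for actives. Binding of radioligand to rat forebrain membranes quantified after 1 h via filter-based radiodetection.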
# [4] = molecular target: rat Somatostatin Receptor (SST), Sstr1 (gene 25033) (UniProt P28646); assay: NVS_GPCR_rSST: NovaScreen (NVS) G Protein-Coupled Receptor Assay for rat Somatostatin Receptor (SST) (AID 2283314)
# How it was run: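 Single-concentration duplicate screen (25 uM), then concentration-response up to 50 uM for chemicals passing a threshold such as 30% inhibition. Membranes came from rat forebrain. Binding was measured 1 h post-dose by filter radiodetection and scintillation, relative to DMSO.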
# NCBI gene 24521 = assay: NVS_IC_rKATPCh: NovaScreen (NVS) Ion Channel Assay for rat Potassium Channel, ATP-Sensitive (KATPCh) (AID 2283319)
# How it was run: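 Primary duplicate screen at 25 uM, then singleton concentration series to 50 uM maximum, in a rat cortex membrane radioligand displacement assay. Binding measured by filtration and scintillation 2 h post-dose; DMSO baseline.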
# Sequence of rat Somatostatin Receptor (SST), Sstr1 (gene 25033) (P28646 whole entry, looked up): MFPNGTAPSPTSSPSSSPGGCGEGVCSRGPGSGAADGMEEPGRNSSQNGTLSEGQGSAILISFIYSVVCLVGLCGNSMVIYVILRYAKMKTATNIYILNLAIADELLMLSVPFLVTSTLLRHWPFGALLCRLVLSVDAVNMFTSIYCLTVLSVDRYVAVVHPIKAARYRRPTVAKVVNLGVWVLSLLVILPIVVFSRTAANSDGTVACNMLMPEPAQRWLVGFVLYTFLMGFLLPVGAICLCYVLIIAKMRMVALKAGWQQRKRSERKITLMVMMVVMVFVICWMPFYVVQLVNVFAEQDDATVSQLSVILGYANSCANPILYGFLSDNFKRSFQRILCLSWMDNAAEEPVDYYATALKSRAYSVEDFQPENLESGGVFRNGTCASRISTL
# Sequence of rat Opioid Receptor, Non-selective Sodium (Na+) Binding, Oprm1 (gene 25601) (P33535 whole entry, looked up): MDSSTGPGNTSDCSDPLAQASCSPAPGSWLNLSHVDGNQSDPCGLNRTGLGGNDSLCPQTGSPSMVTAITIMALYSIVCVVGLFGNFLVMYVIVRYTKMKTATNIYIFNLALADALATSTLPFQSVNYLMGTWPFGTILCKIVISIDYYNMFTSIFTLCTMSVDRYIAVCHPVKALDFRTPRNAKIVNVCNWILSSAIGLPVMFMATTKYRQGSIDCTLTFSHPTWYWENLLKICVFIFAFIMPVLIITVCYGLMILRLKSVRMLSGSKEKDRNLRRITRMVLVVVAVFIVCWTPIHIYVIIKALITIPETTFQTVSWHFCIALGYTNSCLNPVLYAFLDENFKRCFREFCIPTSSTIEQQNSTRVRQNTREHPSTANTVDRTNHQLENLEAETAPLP
# Sequence of rat Opioid Receptor, Non-selective Binding, Oprm1 (gene 25601) (P33535 whole entry, looked up): as above
smiles,measurement,setting,value
C=CCOC(Cn1ccnc1)c1ccc(Cl)cc1Cl (stereo not given),outcome,[1],inactive
same,AC50,[2],9.36 µM (active)
same,AC50,[3],4.57 µM (active)
COC(=O)c1ccccc1S(=O)(=O)NC(=O)Nc1nc(OC(F)F)cc(OC(F)F)n1,AC50,[4],36.3 µM (active)
c1ccc(Nc2ccccc2)cc1,outcome,NCBI gene 24521,inactive
